Test results reported in PubChem BioAssay (Tox21).
Records with an inconclusive call do not appear. Activity calls are given as the source filed them. Unless noted, calls come from the whole dose curve; as a rule, active = well fitted curve in the direction sought with a large enough effect in the repeat runs; inconclusive = weak or mixed curves; inactive = no such curve, though single readings can be large; an effect the other way counts as inactive or inconclusive.

Assays:
[1] = qHTS assay for small molecule agonists of the p53 signaling pathway (AID 651631; calls by dose curve; note: nearly all actives have a fitted effect of over 15% in size)
Procedure, shortened: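 HCT-116 cells carrying a beta-lactamase reporter under p53 response elements were dosed with compound for 16 h at 37 °C. LiveBLAzer B/G FRET substrate was then added for 2 h at room temperature, and fluorescence intensity was read to detect pathway agonism.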

[2] = qHTS assay for small molecules that induce genotoxicity in human embryonic kidney cells expressing luciferase-tagged ATAD5 (AID 651632); note: nearly all actives have a fitted effect of over 15% in size
Procedure, shortened: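 Concentration-response screen for ATAD5 upregulation in HEK293T luciferase reporter cells; 16 hr treatment at 37C, then luminescence after 30 min with Amplite at room temperature.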

[3] = qHTS assay for small molecule agonists of the p53 signaling pathway - cell viability (AID 651633; calls by dose curve;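 note: p53RE-bla HCT reporter cells with a stable beta-lactamase p53 reporter; series mostly up to about 83 µM; nearly all actives have a fitted effect of over 30% in size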)
Procedure, shortened: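 p53RE-bla cells, seeded at 4,000 per well and rested 5 h at 37 C/5% CO2, received compounds in DMSO for 16 h at 37 C. CellTiter-Glo was then added, and luminescence was read after 30 min at room temperature to gauge cytotoxicity.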

[4] = qHTS assay for small molecules that induce genotoxicity in human embryonic kidney cells expressing luciferase-tagged ATAD5 - cell viability (AID 651634; calls by dose curve; note: nearly all actives have a fitted effect of over 25% in size)
Procedure, shortened: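 15.5 hr compound or vehicle exposure of HEK293T cells expressing luciferase-tagged ATAD5 at 37C; live-cell protease activity is read by fluorescence after 30 min of CellTiter-Fluor.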

[5] = qHTS assay for small molecule disruptors of the mitochondrial membrane potential - cell viability (AID 720634; calls by dose curve;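 note: human HepG2 liver cancer cells; series mostly up to about 83 µM; nearly all actives have a fitted effect of over 20% in size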)
Procedure, shortened: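 In this qHTS format, HepG2 cells plated overnight were pinned with compound, incubated 1 hr, and assayed for ATP luminescence with CellTiter-Glo after m-MPI dye addition.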

[6] = qHTS assay to test for compound auto fluorescence at 590 nm (red) in HepG2 cells (AID 720674)
Procedure, shortened: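 Compound auto-fluorescence is scored relative to Rose Bengal sodium, measured at 540/590 nm in live HepG2 cultures after 1 hr compound contact (37 C, 5% CO2).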

[7] = qHTS assay to test for compound auto fluorescence at 535 nm (green) in HepG2 cells (AID 720675)
[8] = qHTS assay to test for compound auto fluorescence at 460 nm (blue) in HEK293 cells (AID 720678)
Procedure, shortened: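 After cell attachment (4-5 hr, 37C), compounds were pinned onto HEK293 monolayers in 10% dialyzed FBS medium. The blue channel (405/460 nm) was read following overnight culture. Equivalency was calculated against triamterene.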

[9] = qHTS assay to test for compound auto fluorescence at 590 nm (red) in HEK293 cells (AID 720679)
Procedure, shortened: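 Plates of HEK293 cells (10% dialyzed FBS) are treated with 23 nL compound or DMSO vehicle after a 4-5 hr attachment period, incubated overnight at 37C, and read for red fluorescence at 540/590nm.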

[10] = qHTS assay for small molecule disruptors of the mitochondrial membrane potential (AID 720635)
Procedure, shortened: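 HepG2 cells (2,000/well) attached overnight at 37C, then took compound for 1 hr at 37C, 5% CO2. Mito-MPS dye was added for 30 min; fluorescence was read at 490/535 nm (monomers) and 540/590 nm (aggregates).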
% is set by controls: 0 for no effect and ±100 for the full control effect.

CN(C)c1cc(NC(=O)CNC(C)(C)C)c(O)c2c1C[C@H]1C[C@H]3[C@H](N(C)C)C(=O)C(C(N)=O)=C(O)[C@@]3(O)C(=O)C1=C2O
inactive: Potency [1] | Potency [2] | outcome [3] | outcome [4] | outcome [5] | outcome [6] | outcome [7] | outcome [8] | outcome [9]

O=c1[nH]c(=O)c2cn[nH]c2[nH]1
inactive: Potency [1] | Potency [2] | outcome [3] | outcome [4] | outcome [5] | outcome [6] | outcome [7] | outcome [8] | outcome [9]

CCNC(=O)C(C)OC(=O)Nc1ccccc1 (stereo not given)
inactive: Potency [1] | Potency [2] | outcome [3] | outcome [4] | outcome [5] | outcome [6] | outcome [7] | outcome [8] | outcome [9]

C=C(C)C(=O)OCCCC
inactive: Potency [1] | Potency [2] | outcome [3] | outcome [4] | outcome [5] | outcome [6] | outcome [7] | outcome [8] | outcome [9]

Nc1ccc(C(=O)NCC(=O)O)cc1
inactive: Potency [1] | Potency [2] | outcome [3] | outcome [4] | outcome [5] | fluorescence, relative to Rose Bengal [6] 0.477% [at 18.6 µM] | fluorescence, % of fluorescein control [7] 0.0596% [at 18.6 µM] | fluorescence, % of triamterene [8] -0.0255% [at 18.6 µM] | fluorescence, % of fluorescent control [9] -0.524% [at 18.6 µM]

COc1cc2nc(N3CCN(C(=O)C4CCCO4)CC3)nc(N)c2cc1OC (stereo not given)
inactive: Potency [1] | Potency [2] | outcome [3] | outcome [4] | outcome [5] | outcome [6] | outcome [7] | outcome [8] | outcome [9]

CC12CCCC=C1C(=O)OC2=O (stereo not given)
inactive: Potency [1] | Potency [2] | outcome [3] | outcome [4] | outcome [5] | outcome [6] | outcome [7] | outcome [8] | outcome [9]

CCC(C)(C)C
inactive: Potency [1] | Potency [2] | outcome [3] | outcome [4] | outcome [5] | outcome [6] | outcome [7] | outcome [8] | outcome [9]

CC(C)=CCC/C(C)=C\C#N
inactive: Potency [1] | Potency [2] | outcome [3] | outcome [4] | outcome [5] | outcome [6] | outcome [7] | outcome [8] | outcome [9]

CC(C)(C)NCC(O)COc1cccc2c1CCC(=O)N2 (stereo not given)
inactive: Potency [1] | Potency [2] | outcome [3] | outcome [4] | outcome [5] | fluorescence, relative to Rose Bengal [6] -0.0368% [at 18.6 µM] | fluorescence, % of fluorescein control [7] -0.225% [at 18.6 µM] | fluorescence, % of triamterene [8] 0.0079% [at 18.6 µM] | fluorescence, % of fluorescent control [9] 0.0747% [at 18.6 µM]

CCC(C)SSC(C)CC (stereo not given)
inactive: Potency [1] | Potency [2] | outcome [3] | outcome [4] | outcome [5] | outcome [6] | outcome [7] | outcome [8] | outcome [9]

C=CC(=O)CC
inactive: Potency [1] | Potency [2] | outcome [3] | outcome [4] | outcome [5] | outcome [6] | outcome [7] | outcome [8] | outcome [9]

CN(C)CCc1c[nH]c2ccc(C[C@H]3COC(=O)N3)cc12
inactive: Potency [1] | Potency [2] | outcome [3] | outcome [4] | outcome [5] | outcome [6] | outcome [7] | outcome [8] | outcome [9]

Cc1ccc(O)c(C(=O)c2ccccc2)c1
inactive: Potency [1] | Potency [2] | outcome [3] | outcome [4] | outcome [5] | outcome [6] | outcome [7] | outcome [8] | outcome [9]

CC(=O)SC[C@@H](C)C(=O)N1CCC[C@H]1C(=O)N[C@@H](Cc1ccccc1)C(=O)O
inactive: Potency [1] | Potency [2] | outcome [3] | outcome [4] | outcome [5] | outcome [6] | outcome [7] | outcome [8] | outcome [9]

Cc1cc(C)c(N)c(Cl)c1
inactive: Potency [1] | Potency [2] | outcome [3] | outcome [4] | outcome [5] | outcome [6] | outcome [7] | outcome [8] | outcome [9]

CCc1ncc(C)[nH]1
inactive: Potency [1] | Potency [2] | outcome [3] | outcome [4] | outcome [5] | outcome [6] | outcome [8] | outcome [9]

CNCCc1ccccn1
inactive: Potency [1] | Potency [2] | outcome [3] | outcome [4] | outcome [5] | fluorescence, relative to Rose Bengal [6] 0.136% [at 18.6 µM] | fluorescence, % of fluorescein control [7] -0.0784% [at 18.6 µM] | fluorescence, % of triamterene [8] 0.106% [at 18.6 µM] | fluorescence, % of fluorescent control [9] 0.589% [at 18.6 µM]

O=S(=O)(O)CC(O)CCl (stereo not given)
inactive: Potency [1] | Potency [2] | outcome [3] | outcome [4] | outcome [5] | outcome [6] | outcome [7] | outcome [8] | outcome [9]

COC(C)(C)CC(C)=O
inactive: Potency [1] | Potency [2] | outcome [3] | outcome [4] | outcome [5] | outcome [6] | outcome [7] | outcome [8] | outcome [9]

O=c1c(O)c(O)c1=O
inactive: Potency [1] | outcome [3] | outcome [4] | outcome [5] | Potency [10] | outcome [6] | outcome [7] | outcome [8] | outcome [9]

O=C(OOC(=O)c1ccccc1)c1ccccc1
inactive: Potency [1] | outcome [3] | outcome [4] | outcome [5] | Potency [10] | outcome [6] | outcome [7] | outcome [8] | outcome [9]

CCOC(=O)COc1ccc2c(C)c(CCN(CC)CC)c(=O)oc2c1Cl
inactive: Potency [1] | outcome [3] | outcome [4] | outcome [5] | outcome [6] | outcome [7] | outcome [8] | outcome [9]

CC(C)(C)C(=O)NCCCC(=O)O
inactive: Potency [1] | Potency [2] | outcome [3] | outcome [4] | outcome [5] | outcome [6] | outcome [8] | outcome [9]

Cc1ccc(S(=O)(=O)NC(=O)NN2CC3CCCC3C2)cc1 (stereo not given)
inactive: Potency [1] | Potency [2] | outcome [3] | outcome [4] | outcome [5] | fluorescence, relative to Rose Bengal [6] 0.0207% [at 18.6 µM] | fluorescence, % of triamterene [8] -0.0452% [at 18.6 µM] | fluorescence, % of fluorescent control [9] -0.0362% [at 18.6 µM]

COc1ccc(Cl)cc1C
inactive: Potency [1] | outcome [3] | outcome [4] | outcome [5] | Potency [10] | outcome [6] | outcome [7] | outcome [8] | outcome [9]
